Composite z-score data for 35 molecules are collected here from PubChem BioAssay.

SMILES strings stand for the structures.

This test can be described thus: anti-His antibody binders, primary screen, artefact control for SMM control protein annotation, biochemical, small-molecule microarray, 635 nm fluorescence (AID 1128).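 Also: score merges feature fluorescence with signal-to-noise for each printed compound spot.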 To be noted: anti-His Alexa647 antibody binding, higher = more signal.
In the case of `CCCCC(O)C1C=CC2C(=O)N(Cc3ccccc3)C(=O)C2N1n1cnnc1` (stereo not given), the composite z-score was determined as 2.39.
Regarding `COCCCNC(=O)[C@@]1(C)c2ccccc2C(=O)N(c2ccc(C)cn2)[C@H]1c1ccc(CO)cc1`, the composite z-score is -0.545.
The result for `CCCC=C(CCC)[C@@H](NS(=O)(=O)c1cccc2cccnc12)c1ccc(C(=O)OC)cc1` reads 1.4.
To `COc1ccccc1CN1C(=O)c2ccccc2[C@](Cc2ccccc2I)(C(=O)NCCN2CCOCC2)[C@@H]1c1ccc(CO)cc1` belongs 0.74; to `C=C(COC)/C(=C/C[C@@H](OC(=O)c1ccncc1)c1cccc(OCCO)c1)c1cc(C(=O)OC)ccc1OC`, 0.0301.
Molecule `C=CCNC(=O)[C@@H]1[C@H]2C(=O)O[C@H](c3ccccc3)[C@H](c3ccccc3)N2[C@H](c2ccc(O)cc2)[C@@]12C(=O)Nc1ccc(C#CCCO)cc12` gave a composite z-score of 0.111.
The result for `COCCCNC(=O)[C@]1(Cc2ccccc2)N=C(c2ccc(OCCCO)cc2)O[C@@H]1c1ccccc1N=[N+]=[N-]` reads 0.36; that for `COC(=O)C(CC#Cc1ccc2c(c1)[C@]1(C(=O)N2)[C@H](c2ccccc2OCCO)N2[C@H](c3ccccc3)[C@H](c3ccccc3)OC(=O)[C@H]2[C@@H]1C(=O)Nc1nc2ccccc2s1)C(=O)OC`, 0.35; that for `CCOC(=O)C[C@H]1[C@H](OC(=O)c2cc3ccccc3oc2=O)[C@@H](NC(=O)c2ccc3ccccc3n2)c2cc(OCCCO)ccc2N1C(=O)c1ccc2ccccc2n1`, 0.81.
To `NCCCCCCNC(=O)[C@H]1C[C@H]2C(=O)N3CCC[C@H]3C(=O)N2[C@H]1c1ccc(O)cc1` belongs 2.79.
To `C=CCOC(=O)[C@@H]1[C@H]2C(=O)O[C@H](c3ccccc3)[C@H](c3ccccc3)N2[C@H](c2ccc(OCCOC(=O)[C@@H]3C[C@@H]4C(=O)N[C@@H](CCCCNC(C)=O)C(=O)N4[C@@H]3c3ccc(O)cc3)cc2)[C@@]12C(=O)Nc1ccc(I)cc12` belongs 1.73.
Regarding `COc1ccc([Si](C)(C)[C@@H]2[C@@H](CCO)O[C@]3(C(=O)N(Cc4ccccc4)c4ccc(N5C(=O)COc6ccccc65)cc43)[C@H]2C)cc1`, the composite z-score is 0.807.
As for `CN1C(=O)C2C=CC(C(O)c3cccc4ccccc34)N(NC(=O)OC(C)(C)C)C2C1=O` (stereo not given), the composite z-score is 1.45.
`COc1ccc(C(=O)Nc2ccc3c(c2)[C@]2(O[C@@H](CCO)[C@H]([Si](C)(C)c4ccc(OC)cc4)[C@H]2C)C(=O)N3Cc2ccccc2)cc1` had a composite z-score of -0.155.
To `O=C1c2ccccc2[C@](Cc2ccccc2I)(C(=O)NC2CC2)[C@H](c2ccc(CO)cc2)N1Cc1ccccc1Cl` belongs 1.07; to `COC(=O)C(CC#Cc1ccc2c(c1)[C@]1(C(=O)N2)[C@H](c2ccc(O)cc2)N2[C@H](c3ccccc3)[C@H](c3ccccc3)OC(=O)[C@H]2[C@@H]1C(N)=O)C(=O)OC`, -2.69.
The result for `CC(C)CNC(=O)[C@@]1(C)c2ccccc2C(=O)N(Cc2ccccc2)[C@H]1c1ccc(CO)cc1` reads -0.97.
The result for `COC(=O)C(CC#Cc1ccc2c(c1)[C@]1(C(=O)N2)[C@H](c2ccc(OCCO)cc2)N2[C@H](c3ccccc3)[C@H](c3ccccc3)OC(=O)[C@H]2[C@@H]1C(=O)O)C(=O)OC` reads 3.08; that for `CC(C)C(CO)N1C(=O)[C@@H]2[C@H]3C(=O)OCC=C[C@H]3OC23C=CCN(Cn2nnc4ccccc42)C(=O)[C@@H]13` (stereo not given in full), 0.36; that for `O=C1N(Cc2ccccc2)c2ccccc2[C@H]2OC(c3ccc(OCCCO)cc3)=N[C@@]12CCS(=O)(=O)c1ccccc1`, 1.68.
Consider `CCCNC(=O)[C@@H]1c2ccccc2C(=O)N(CC23CC4CC(CC(C4)C2)C3)[C@H]1c1ccc(CO)cc1`, for which the composite z-score was found to be 0.618.
To `C=C(C)[C@@H]1CC=C(C(O)C2C=CC3C(=O)N(C4CCCCC4)C(=O)C3N2Nc2ccc(OC)cc2)CC1` (stereo not given in full) belongs 0.736.
The result for `OCCCC1=CC(c2cccs2)N(Cc2cccc(OC(F)(F)F)c2)CC1` (stereo not given) reads 0.357; that for `Cc1ccccc1C(O)C1C=CC2C(=O)N(Cc3ccccc3)C(=O)C2N1n1cnnc1` (stereo not given), 1.54; that for `COc1ccc([Si](C)(C)[C@H]2[C@H](CCO)O[C@@]3(C(=O)N(Cc4cccc(N5CCOC5=O)c4)c4ccccc43)[C@@H]2C)cc1`, 0.56.
To `COCCOC(=O)N1C(=O)[C@@]2(c3cc(C#CC4(O)CCCCCC4)ccc31)[C@H](C(=O)N1CCc3cc(OC)c(OC)cc3C1)[C@H]1C(=O)O[C@H](c3ccccc3)[C@H](c3ccccc3)N1[C@@H]2c1ccccc1OCCO` belongs 1.07; to `CC(=O)NCCCC[C@@H]1NC(=O)[C@H]2C[C@@H](C(=O)NCCCCCN)[C@@H](c3cccc(OCCO)c3)N2C1=O`, 2.38.
In turn, `COc1ccc(C#Cc2ccc3c(c2)[C@]2(C(=O)N3)[C@H](C(=O)O)[C@H]3C(=O)O[C@H](c4ccccc4)[C@H](c4ccccc4)N3[C@@H]2c2ccc(OCCO)cc2)cc1` showed a composite z-score of 2.61.
The result for `COCC1=C([C@H](O)CCc2ccccc2)[C@H](CO)[C@@H]2C(=O)N(C)C(=O)[C@@H]2C1` reads -0.0971; that for `CC(C)(C)N1CC=CC23O[C@@H]4C=CCCOC(=O)C4[C@H]2C(=O)N(CCCO)[C@@H]3C1=O` (stereo not given in full), -1.89.
For the molecule `O=C1O[C@H](c2ccccc2)[C@H](c2ccccc2)N2[C@H]1[C@@H](C(=O)N1CCCCCCC1)[C@]1(C(=O)Nc3ccccc31)[C@H]2c1ccc(O)cc1`, the composite z-score turned out to be 3.64.
To `COC(=O)[C@]1(Cc2ccccc2CN=[N+]=[N-])N=C(c2ccc(OCCCO)cc2)O[C@@H]1c1ccccc1CN=[N+]=[N-]` belongs 1.12; to `O=C1c2ccccc2[C@](Cc2ccccc2I)(C(=O)NCC(F)(F)F)[C@H](c2ccc(CO)cc2)N1Cc1ccccc1`, 0.0638.
To `NC(=O)NCC#Cc1ccc2c(c1)[C@]1(C(=O)N2)[C@H](c2ccc(OCCO)cc2)N2[C@H](c3ccccc3)[C@H](c3ccccc3)OC(=O)[C@H]2[C@@H]1C(=O)N1CCCCCCC1` belongs 0.418; to `N#Cc1ccc(NN2C(C(O)c3ccco3)C=CC3C(=O)N(c4ccccc4)C(=O)C32)cc1` (stereo not given), 0.716.
